Bioassay records from PubChem.
Shown are actives, neighbours in structure and some others; about 10% of the full set was active somewhere.
JMJD2A Tudor inh – qHTS Assay for Inhibitors of JMJD2A-Tudor Domain; Lysine-specific demethylase 4A (Homo sapiens), O75164; AlphaScreen JMJD2A-Tudor / H3K4me3 peptide binding; Potency, µM (titrated, usually from 114 µM), for the others: top-dose activity change, negative = inhibition, hits mostly inhibitors; 4.4% of 390,000 active; AID 504339, 2011; also: % is scaled to controls: 0 for no effect and ±100 for the full control effect; nearly all actives have a fitted effect of over 50% in size
Target sequence (O75164 whole entry, looked up, the tested form may be a part): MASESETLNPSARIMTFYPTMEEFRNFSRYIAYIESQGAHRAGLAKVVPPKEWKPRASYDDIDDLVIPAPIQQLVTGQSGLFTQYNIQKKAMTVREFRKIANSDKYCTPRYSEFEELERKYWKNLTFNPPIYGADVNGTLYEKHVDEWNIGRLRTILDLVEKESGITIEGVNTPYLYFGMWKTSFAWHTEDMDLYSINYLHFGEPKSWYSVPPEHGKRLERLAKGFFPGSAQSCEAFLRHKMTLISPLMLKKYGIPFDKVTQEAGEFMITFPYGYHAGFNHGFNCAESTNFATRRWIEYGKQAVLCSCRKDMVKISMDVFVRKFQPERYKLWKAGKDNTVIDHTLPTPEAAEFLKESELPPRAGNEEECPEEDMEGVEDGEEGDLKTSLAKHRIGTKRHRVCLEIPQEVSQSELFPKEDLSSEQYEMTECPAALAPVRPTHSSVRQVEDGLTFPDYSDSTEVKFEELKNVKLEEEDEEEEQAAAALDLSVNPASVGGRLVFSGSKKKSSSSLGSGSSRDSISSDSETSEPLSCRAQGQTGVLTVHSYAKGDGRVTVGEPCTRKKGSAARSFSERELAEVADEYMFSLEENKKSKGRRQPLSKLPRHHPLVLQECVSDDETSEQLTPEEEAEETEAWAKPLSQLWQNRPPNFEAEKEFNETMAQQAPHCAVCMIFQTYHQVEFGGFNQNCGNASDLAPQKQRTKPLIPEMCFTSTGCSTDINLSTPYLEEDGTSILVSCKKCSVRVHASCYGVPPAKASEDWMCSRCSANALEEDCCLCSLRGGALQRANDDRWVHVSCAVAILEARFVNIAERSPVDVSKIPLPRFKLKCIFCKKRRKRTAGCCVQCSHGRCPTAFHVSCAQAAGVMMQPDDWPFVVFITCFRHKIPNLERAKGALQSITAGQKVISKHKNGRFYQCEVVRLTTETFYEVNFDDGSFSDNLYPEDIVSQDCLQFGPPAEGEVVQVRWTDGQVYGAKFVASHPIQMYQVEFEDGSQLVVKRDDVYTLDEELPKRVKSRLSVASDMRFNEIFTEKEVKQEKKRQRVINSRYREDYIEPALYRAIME
G9a block – qHTS Assay for Inhibitors of Histone Lysine Methyltransferase G9a | G9a H3K9 monomethylation, AlphaScreen, 2 h | Potency, µM (doses to about 102 µM), without a hit: at the highest dose activity, negative = inhibition, actives largely listed as inhibitors | 8.8% of 350,000 active; also: % is scaled to controls: 0 for no effect and ±100 for the full control effect; nearly all actives have a fitted effect of over 75% in size
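Chemiluminescent proximity detection of H3K9 monomethylation, read after 10 min bead incubation in the dark. Reaction: 20 nM G9a, 500 nM biotin-H3K9 peptide, 20 uM SAM cofactor, 2 h, room temperature, following 15 min enzyme-compound preincubation.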
GLS inhibitor – qHTS for Inhibitors of Glutaminase (GLS) | GLS enzymatic activity, qHTS titration | Potency, µM (series often up to 45.5 µM), inactives show top-dose activity change, negative = inhibition, actives largely listed as inhibitors | 0.21% of 410,000 active | AID 624170, 2012; also: % is scaled to controls: 0 for no effect and ±100 for the full control effect
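Coupled fluorescence readout: glutamate oxidase/HRP/Amplex Red detect glutamate formed by hKGA from L-glutamine (1 mM solution added). Buffer 45 mM KH2PO4 pH 8.2, 0.02% Tween-20; reads at t0 and 30 min RT.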
BAZ2B inh – qHTS Assay for Inhibitors of BAZ2B | AlphaScreen BAZ2B-H3K14Ac peptide displacement | 4.4% of 360,000 active | AID 504333, 2011 | Bromodomain adjacent to zinc finger domain protein 2B (Homo sapiens), Q9UIF8 | Potency, µM (series often up to 114 µM), for the others: at the highest dose activity change, negative = inhibition, actives largely listed as inhibitors; also: % is scaled to controls: 0 for no effect and ±100 for the full control effect; nearly all actives have a fitted effect of over 60% in size
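Multi-concentration screen (max 110 uM) measuring displacement of acetylated histone H3 peptide from BAZ2B by AlphaScreen, using 50 nM protein, 50 nM peptide and 10 ug/mL streptavidin donor plus Ni-chelate acceptor beads.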
HP1b chromo inh – HTS for Inhibitors of HP1-beta Chromodomain Interactions with Methylated Histone Tails. Potency, µM (doses to about 114 µM), inactives show at the top dose activity change, negative = inhibition, actives largely listed as inhibitors. AlphaScreen HP1-beta / biotin-H3K9me3 peptide binding. AID 540317, 2011. 0.56% of 390,000 active; also: nearly all actives have a fitted effect of over 70% in size
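AlphaScreen: HP1-beta (50 nM) preformed 30 min with biotin-H3(1-18)K9me3 peptide (50 nM) in PBS pH 7.4, 0.01% Tween-20. Compound added for 30 min at RT, then streptavidin donor/nickel chelate acceptor beads (10 ug/mL) for 30 min.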
Starred values were filed as active, the others as inactive; ? = inconclusive; . = not tested or not shown; [ ] = another dose, or the depositor's remark. Calls follow the shape of the dose curve; as a rule, active = well fitted curve in the direction sought with a large enough effect; inconclusive = small, poorly fitted or top-dose-only effect, or another doubt; inactive = no such curve, though single readings can be large; an effect the other way counts as inactive or inconclusive. Potency is read from the fitted curve at half-maximal effect.

SMILES	JMJD2A Tudor inh	G9a block	GLS inhibitor	BAZ2B inh	HP1b chromo inh
CC(=O)n1c(Cl)c(NC(=O)CCl)c2ccccc21	-3%	?	-7%	45µM*	26%
O=C(COC(=O)c1cccnc1Cl)Nc1ccccc1OC(F)F	-13%	-20%	4%	0%	4%
O=C(CSc1nnc(-c2ccccc2Br)o1)Nc1nncs1	-13%	.	-1%	19%	18%
N#Cc1cccc(CS(=O)(=O)c2ccc(Cl)cc2)c1	7%	-3%	-1%	-2%	29%
O=C(NCCc1ccc(O)c(O)c1)C1COc2ccccc2O1 (centres undefined)	18µM*	2.2µM*	?	-13%	35µM*
O=C(CSc1nc2c([nH]c3ccccc32)c(=O)n1-c1ccc(F)cc1)Nc1ccc2c(c1)OCO2	-15%	10%[59 µM]	-3%	6%	13%[57 µM]
CNC(=O)c1[nH]cnc1C(=O)Nc1ccccc1OC	?	?	-3%	-28%	24%
CCOC(=O)c1cc(-c2ccccc2)n(CC(=O)Nc2ccc(OC)cc2OC)c1C	22µM*	-17%[59 µM]	-11%	-6%	46%
Oc1ccc(F)c2cccnc12	10µM*	-4%[59 µM]	?	16µM*	-18%
CCCCCc1c(O)c2ccccc2[nH]c1=O	-18%	8%[59 µM]	20%	12%	10%
CCOC(=O)c1c(C)[nH]c(C)c1C(=O)CSc1nnc(-c2ccncc2)n1Cc1ccccc1	-22%	56µM*	6%	?	-1%
COc1ccc(OC)c2sc(N(CCN(C)C)C(=O)c3cc(Cl)sc3Cl)nc12	?	?	1%	.	?
O=[N+]([O-])c1ccc(O)c(C=Nc2cccc3ncccc23)c1	-18%	13%[59 µM]	0%	-26%	30%
O=c1c2ccccc2c2ccccc2c(=O)n1Cc1ccc2c(c1)OCO2	.	.	-6%	.	.
CCOC(=O)C1CCN(C(=O)c2cc3cc4ccc(C)cc4nc3o2)CC1	-13%	79µM*	2%	-9%	39%
CCN(CC)c1ccc(C(=S)NC2CCCCC2)cc1	?	-147%[59 µM]	19%	22µM*	32µM*
O=C(O)c1ccccc1NS(=O)(=O)c1ccc(N/N=C/c2cccc(O)c2O)c([N+](=O)[O-])c1	20µM*	.	7%	.	?
CCCn1nnc(NC(=S)NC(=O)c2cccs2)n1	7.9µM*	14µM*	-1%	-29%	-13%
Cc1ccn2c(c1)nc(=S)n2C(=O)c1ccccc1	-14%	45µM*	-9%	9%	-24%
O=S(=O)(c1ccc(Cl)cc1)N1CCC(N2CCCCCC2)CC1	2.5µM*	2.5µM*	12%	79µM*	?
CCOC(=O)CCSc1nc(C(C)(C)C)cc(C(F)(F)F)c1C#N	50%[57.1 µM]	52%[59 µM]	-6%	88%	149%
CN(C(=O)c1cnccn1)c1nnc(-c2cnccn2)s1	-21%	-8%[2.33 µM]	-1%	-3%	14%
COc1ccccc1CNC(=O)C1CCN(C2=NS(=O)(=O)C(c3ccc(C)c(C)c3)=C2C)CC1	56µM*	-3%[59 µM]	-30%	3%	38%
CC(NC(=O)C1CCN(S(=O)(=O)c2ccc(Br)s2)CC1)c1ccccc1 (centres undefined)	-18%	21%	-3%	8%	-6%
Oc1ccc(Cl)cc1N=Nc1ccccc1	35µM*	22µM*	7%	32µM*	-27%
CCOC(=O)NC1c2ccccc2Oc2ccccc21	-6%	.	8%	2%	2%
